# Laboratory results published in PubChem BioAssay.
# Results filed as inconclusive are left out. For some of these results: Measured potencies and affinities stand elsewhere. Calls of active or inactive are those of the source.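 How the source made its calls, unless noted: active means z-score of at least 1.8 in each of two replicates, scored against plate mean and spread of sample wells; inactive means the rest.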
# Assays:
# [1] = polyglutamine-triggered caspase-3 activation inhibitors, cell-based (AID 1583); details: polyglutamine-induced caspase-3 activation, cell assay; stronger effect = higher value;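 tested at 10 µM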
# [2] = suppressors of polyQ aggregation in yeast, 75Q-TubU reporter (AID 1593); details: Yeast 75Q polyglutamine aggregation reporter
# [3] = rescue of polyQ-huntingtin neuronal dysfunction in worms, whole organism, C. elegans mechanosensory neurons, N-terminal huntingtin (AID 1599); details: touch response, stronger effect = higher value
# [4] = inhibitors of mitochondrial cytochrome c release, biochemical, purified mitochondria (AID 1603); details: stronger effect = lower value;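 further: mouse liver mitochondria challenged with calcium chloride; signal normalized to the plate average as 100%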
# [5] = inhibitors of polyQ protein aggregation (AID 1604); details: polyglutamine-induced protein aggregation inhibition assay; stronger effect = higher value; tested at 2.5 µM
# [6] = enhancers of glutamate uptake in motor neurons, MN-1 cell line (AID 1612); details: MN-1 motor neuron cells, stronger effect = higher value;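 further: tested at 1 µM final; 0% = mean of DMSO vehicle wells on each plate; positive means more glutamate uptake than control and negative means less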
# [7] = reducers of polyQ inclusions in PC12 cells, cell-based, NGF-treated PC12, GFPQ80 (AID 1614); details: PC12 NGF-treated GFP-polyQ80 inclusion reduction;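 further: lower means fewer inclusions and 0 means no inclusions at all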
# [8] = suppressors of polyglutamine aggregation in yeast, 75Q-TubH (AID 1616); details: S. cerevisiae 75Q-TubH polyglutamine aggregation suppression; stronger effect = higher value
# [9] = viability rescue of complex I mutant cybrids, primary screen, cell-based, galactose medium, ATP luminescence (AID 1645843); details: complex I mutant cybrid cells, 72 h, stronger effect = higher value;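 further: positive z means more ATP and so rescue of galactose-driven cybrid death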
# [10] = hESC survival regulators, cell-based (AID 493140; call rule not given here;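 further: cells exposed to compounds for four days before counting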); details: human embryonic stem cell survival screen; stronger effect = higher value
# [11] = target: Mitogen-activated protein kinase 7 (Homo sapiens) (UniProt Q13164); assay: ERK5 transactivation activators in reporter cells, primary screen, cell-based, HTS (AID 1508626;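 active means luciferase signal above three times the same-plate solvent-only control wells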;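 further: luciferase driven by Gal4-ERK5 fusion binding five Gal4 sites before minimal TATA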); details: HeLa Gal4-ERK5 transactivation, 18 h, at 5 µM, stronger effect = higher value
# Chain of Mitogen-activated protein kinase 7 (Homo sapiens) (Q13164 whole entry, looked up, the tested form may be a part): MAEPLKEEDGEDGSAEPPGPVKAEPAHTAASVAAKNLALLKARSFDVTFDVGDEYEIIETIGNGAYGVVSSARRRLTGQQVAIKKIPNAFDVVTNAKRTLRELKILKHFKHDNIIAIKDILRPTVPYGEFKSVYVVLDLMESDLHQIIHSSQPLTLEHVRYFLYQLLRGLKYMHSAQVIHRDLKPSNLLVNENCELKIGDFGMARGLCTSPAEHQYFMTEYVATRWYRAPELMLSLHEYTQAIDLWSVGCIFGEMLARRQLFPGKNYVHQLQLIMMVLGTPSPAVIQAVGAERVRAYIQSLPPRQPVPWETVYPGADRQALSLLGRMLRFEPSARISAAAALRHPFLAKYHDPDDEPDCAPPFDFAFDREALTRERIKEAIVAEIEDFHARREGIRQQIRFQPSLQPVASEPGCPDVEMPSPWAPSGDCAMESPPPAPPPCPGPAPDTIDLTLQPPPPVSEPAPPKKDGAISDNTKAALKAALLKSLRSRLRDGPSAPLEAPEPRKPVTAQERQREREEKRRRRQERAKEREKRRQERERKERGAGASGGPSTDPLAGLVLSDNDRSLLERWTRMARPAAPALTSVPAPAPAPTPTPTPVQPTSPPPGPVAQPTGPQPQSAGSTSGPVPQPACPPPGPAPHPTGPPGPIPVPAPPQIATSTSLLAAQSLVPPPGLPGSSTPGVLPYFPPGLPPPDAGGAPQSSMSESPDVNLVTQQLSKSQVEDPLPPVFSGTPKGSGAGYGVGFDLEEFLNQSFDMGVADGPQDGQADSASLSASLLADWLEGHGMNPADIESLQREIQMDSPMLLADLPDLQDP
# [12] = protection against mutant huntingtin cytotoxicity, PC12 cells, LDH release (AID 1610); details: PC12 mutant huntingtin toxicity, final LDH at 4 uM, stronger effect = lower value
# [13] = target: ATP-dependent translocase ABCB1 (Homo sapiens) (UniProt P08183); assay: MDR1 (ABCB1) efflux transporter inhibition, cell-based (AID 377; in the data active means fluorescence slope change above about 50%); details: MDR1-expressing cells, fluorescent substrate accumulation slope; stronger effect = higher value; concentration not given here
# Chain of ATP-dependent translocase ABCB1 (Homo sapiens) (P08183 whole entry, looked up): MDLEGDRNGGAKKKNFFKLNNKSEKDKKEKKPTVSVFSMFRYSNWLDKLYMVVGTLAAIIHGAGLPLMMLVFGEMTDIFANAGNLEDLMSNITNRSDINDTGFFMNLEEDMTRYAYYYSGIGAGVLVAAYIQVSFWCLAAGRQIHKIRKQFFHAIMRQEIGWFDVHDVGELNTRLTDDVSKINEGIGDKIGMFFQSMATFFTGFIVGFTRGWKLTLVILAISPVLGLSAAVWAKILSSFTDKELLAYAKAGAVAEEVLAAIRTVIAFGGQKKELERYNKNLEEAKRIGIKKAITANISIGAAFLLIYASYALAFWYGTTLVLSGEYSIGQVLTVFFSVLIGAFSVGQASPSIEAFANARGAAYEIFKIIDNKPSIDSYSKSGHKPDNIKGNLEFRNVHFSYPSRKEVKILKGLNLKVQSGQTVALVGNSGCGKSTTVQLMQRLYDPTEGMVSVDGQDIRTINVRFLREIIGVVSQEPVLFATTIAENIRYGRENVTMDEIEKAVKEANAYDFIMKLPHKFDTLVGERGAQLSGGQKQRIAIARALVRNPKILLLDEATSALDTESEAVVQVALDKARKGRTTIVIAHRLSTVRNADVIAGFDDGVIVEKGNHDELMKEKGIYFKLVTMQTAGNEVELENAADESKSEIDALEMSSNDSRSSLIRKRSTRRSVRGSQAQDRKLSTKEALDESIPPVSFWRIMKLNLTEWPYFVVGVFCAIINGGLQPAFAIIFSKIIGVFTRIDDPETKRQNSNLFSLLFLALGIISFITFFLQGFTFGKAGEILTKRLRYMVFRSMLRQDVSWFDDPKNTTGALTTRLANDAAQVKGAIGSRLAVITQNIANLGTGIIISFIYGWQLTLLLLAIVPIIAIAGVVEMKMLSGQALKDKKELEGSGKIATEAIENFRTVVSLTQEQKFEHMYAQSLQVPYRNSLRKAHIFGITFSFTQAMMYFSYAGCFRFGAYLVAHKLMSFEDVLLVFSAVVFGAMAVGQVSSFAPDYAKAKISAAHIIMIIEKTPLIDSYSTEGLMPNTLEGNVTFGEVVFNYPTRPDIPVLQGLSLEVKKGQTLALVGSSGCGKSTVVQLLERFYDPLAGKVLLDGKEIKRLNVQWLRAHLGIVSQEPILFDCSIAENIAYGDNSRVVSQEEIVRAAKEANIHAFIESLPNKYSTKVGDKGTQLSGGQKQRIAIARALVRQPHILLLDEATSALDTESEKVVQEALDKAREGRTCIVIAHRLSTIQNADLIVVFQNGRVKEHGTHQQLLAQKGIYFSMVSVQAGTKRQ
Structure (SMILES),inhibition [1] [%],score [2],rescue above control [3],cytochrome c release ratio [4],inhibition of aggregation [5] [%],glutamate uptake change [6] [%],inclusion score [7],aggregation suppression score [8],z-score [9],survival [10],luciferase signal [11],normalised LDH release [12],fluorescence slope change [13]
CN1CC[C@]23c4c5ccc(O)c4O[C@H]2C(=O)CCC3[C@H]1C5 (stereo partly drawn),7.55,1.13,-11.3,1.11,-0.68,20.7,2,1.27,,,,,
C[C@]12CCC3C(CC[C@@H]4C[C@H](O)CC[C@]34C)C1CCC2=O (stereo partly drawn),61,0.81,-3.82,0.77,91.7,-9.61,,0.472,,,,,
NCCC(O)C(=O)N[C@@H]1C[C@H](N)[C@@H](O[C@H]2O[C@H](CN)[C@@H](O)[C@H](O)[C@H]2N)[C@H](OC2O[C@H](CO)[C@H](O)[C@H]2O)[C@H]1O (stereo partly drawn),5.62,1.4,9.62,1.37,83.3,13.4,2,1.55,,,,,
O=c1c2cc(F)ccc2ncn1Cc1cn2ccccc2n1,,,,,,,,,0.245 (inactive),,,,
CN1C(=O)C(O)N=C(c2ccccc2)c2cc(Cl)ccc21 (stereo not drawn),-6.64,1.21,0.82,0.99,8.84,4.66,2,1.05,,,,,
COc1cc(CCN)cc(OC)c1OC,8.49,1.47,-5.41,0.91,22.4,-3.12,2,1.23,,,,,
O=C1Nc2ccc(Cl)cc2C(c2ccccc2)=NC1O (stereo not drawn),-2.46,1.01,-7.17,1.14,32,0.27,,0.898,,,,,
CCOC(=O)C1C(OC(=O)c2ccccc2)CC2CCC1N2C (stereo not drawn),4.42,1.01,-8,0.89,44.2,-24.3,2,1.45,,,,,
CNC1(c2ccccc2Cl)CCCCC1=O (stereo not drawn),12.3,1.43,-2.24,1.27,3.17,-3.45,2,1.36,,,,,
CC[C@H]1C(=O)OC[C@@H]1Cc1cccn1C,-1.44,1.44,2.37,0.94,42.5,10.3,2,1.24,,,,,
CCOC(=O)C1(c2ccccc2)CCN(C)CC1,15,1.03,5.54,0.93,7.48,5.98,2,1.14,,,,,
CC[C@@H]1[C@@H](O)N2C3C[C@H]1C1C(O)[C@]4(C[C@@H]12)c1ccccc1N(C)[C@@H]34 (stereo partly drawn),7.74,0.91,-2.66,0.89,-46.3,-1.35,2,1.31,,,,,
O=c1ccc2cc(O[C@H]3O[C@H](CO)[C@@H](O)[C@H](O)[C@H]3O)c(O)cc2o1,-25.3,0.99,-9.34,0.66,56.9,21.7,2,0.763,,,,,
CN1C(=O)CN=C(c2ccccc2F)c2cc([N+](=O)[O-])ccc21,9.27,0.97,-7.57,0.83,22.4,-1.18,2,0.965,,,,,
COc1ccc(CN2CCN(C)C(CCO)C2)c(OC)c1OC (stereo not drawn),,,,,,,,,-0.21 (inactive),,,,
CC1CC[C@@]2(NC1)OC1CC3C4CC=C5CC(O)CCC5(C)C4CCC3(C)C1[C@@H]2C (stereo partly drawn),0.23,1.05,-8.79,1.04,64.7,-2.74,2,0.556,,,,,
O=c1ccc2cc(O[C@@H]3OC(CO)[C@@H](O)[C@@H](O)C3O)c(O)cc2o1 (stereo partly drawn),,,,,,,,,,4.42 (inactive),48 AU (inactive),,
CCCCCc1cc(O)c2c(c1)OC(C)(C)c1ccc(C)cc1-2,29.1,-1.59,9.18,1.94,-2.04,-26.4,,-0.155,,,,0.953,
CCNC(C)Cc1cccc(C(F)(F)F)c1 (stereo not drawn),-12,1.17,-3.67,0.91,15.7,-14.9,2,1.24,,,,,23.3% (inactive)
CNC(C)Cc1ccc2c(c1)OCO2 (stereo not drawn),-3.07,0.95,-0.64,0.84,0.68,-3.54,2,1.38,,,,,
CNC(C)C(=O)c1ccccc1 (stereo not drawn),-15.1,1.02,-6.75,1.05,49.7,-3.86,2,1.11,,,,,
CN1C2CC(OC(=O)[C@H](CO)c3ccccc3)C[C@H]1CC2O (stereo partly drawn),17.4,1.3,-1.97,0.75,83.9,4.44,2,1.3,,,,,
CCC(=O)C(CC(C)N(C)C)(c1ccccc1)c1ccccc1 (stereo not drawn),-9.47,1.06,0.15,0.89,21.1,7.77,2,0.899,,,,,
